KCNH2 3.1 inh = qHTS for Inhibitors of KCHN2 3.1: Mutant qHTS; Potassium voltage-gated channel subfamily H member 2, brain isoform KCNH2 3.1 (human); U2OS KCNH2 3.1, thallium flux FluxOr; stronger effect = lower value; activity change, % (tested at about 1.8 µM); hit rate 0.95% among 340,000;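 active = maximum activity change below -70%; inconclusive = maximum activity change from -70% to -50%; inactive = maximum activity change above -50%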;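 note: thallium influx rate constant from kinetic fluorescence after stimulation buffer; % is set by controls: 0 for no effect and ±100 for the full control effect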
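Steps: virus added to U2OS suspension (4 h, RT, dark); medium with 10% FBS added, cells plated, 37 C overnight; FluxOr/Red40 loading buffer 45 min RT; stimulation buffer, 2 min kinetic read; rate constant normalized.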
TRPML1 blocker = qHTS for Inhibitors of the Human Mucolipin Transient Receptor Potential 1 (TRPML1). activity change, negative = inhibition, % (no concentration beside the values). AID 624415, 2012. Mucolipin-1 (Homo sapiens), Q9GZU1. hit rate 0.02% among 390,000. TRPML1-inducible cells, Ca2+ dye fluorescence, FDSS; stronger effect = lower value; inhibition of EC80 agonist-evoked calcium signal; in the data active = activity change below about -50%; inconclusive = between about -30% and that limit;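 note: stimulus is agonist 54-4 at its EC80 concentration; % is set by controls: 0 for no effect and ±100 for the full control effect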
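Tet-induced TRPML1-DL cells loaded with Ca8 no-wash calcium dye were read kinetically on FDSS. Compound addition was followed by EC80 agonist 54-4 (4 uM final); inhibition was read over 110 s.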
TRPML1 ag = qHTS for Agonists of the Human Mucolipin Transient Receptor Potential 1 (TRPML1); hit rate 0.12% among 410,000; Mucolipin-1 (Homo sapiens), Q9GZU1; activation, % (concentration not given with the values); TRPML1-expressing cells, Ca2+ dye fluorescence, FDSS; in the data active = activation above about 50%; inconclusive = mostly about 30% to 49%; note: 0% is about no effect
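Tet-induced TRPML1-DL cells, 1,500 per well, cultured overnight, were loaded with a no-wash Ca2+ dye for 45–90 min. Calcium fluorescence was recorded on the FDSS for 110 s after compound addition, before the EC80 agonist (4 uM 54-4) was added.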
TRPV1 ag = HTS Assay for Compounds that Act as Agonists of the Vanilloid Receptor 1; AID 540275, 2011; TRPV1-expressing cells, Fluo-8 calcium influx, agonist mode; activation, % at 8.33 µM; hit rate 0.19% among 320,000; in the data active = activation above about 80%; inconclusive = between about 30% and that limit; note: 0% is about no effect
Target sequence (Q8NER1 whole entry, looked up): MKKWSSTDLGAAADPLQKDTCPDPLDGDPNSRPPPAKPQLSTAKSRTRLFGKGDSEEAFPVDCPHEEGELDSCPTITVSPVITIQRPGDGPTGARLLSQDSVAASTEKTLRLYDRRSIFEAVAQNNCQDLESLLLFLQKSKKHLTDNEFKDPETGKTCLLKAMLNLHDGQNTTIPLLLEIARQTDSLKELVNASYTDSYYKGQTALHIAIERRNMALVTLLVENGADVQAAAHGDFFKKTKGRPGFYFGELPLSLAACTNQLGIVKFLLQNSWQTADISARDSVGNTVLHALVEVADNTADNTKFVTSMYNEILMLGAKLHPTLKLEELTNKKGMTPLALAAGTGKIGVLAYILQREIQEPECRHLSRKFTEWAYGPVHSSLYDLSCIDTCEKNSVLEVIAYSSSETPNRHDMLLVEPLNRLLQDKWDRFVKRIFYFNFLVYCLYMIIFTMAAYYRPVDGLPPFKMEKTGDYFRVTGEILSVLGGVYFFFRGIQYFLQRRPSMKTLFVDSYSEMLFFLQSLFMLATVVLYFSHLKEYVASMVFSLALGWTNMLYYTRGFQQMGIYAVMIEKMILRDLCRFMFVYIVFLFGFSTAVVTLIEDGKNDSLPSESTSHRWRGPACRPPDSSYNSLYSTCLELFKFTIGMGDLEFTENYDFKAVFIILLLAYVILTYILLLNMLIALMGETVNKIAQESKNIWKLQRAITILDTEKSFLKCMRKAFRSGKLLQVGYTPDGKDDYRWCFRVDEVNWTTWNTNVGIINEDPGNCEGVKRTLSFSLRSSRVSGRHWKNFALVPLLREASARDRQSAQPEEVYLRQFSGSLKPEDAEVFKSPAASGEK
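Cells expressing TRPV1 were dye-loaded with Fluo-8 and read kinetically: 10 s baseline, 3 min after compound (agonist portion), then 2 min after EC20 capsaicin (allosteric enhancer portion). Calcium-bound dye fluorescence at 480/520 nm.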
KCNH2 WT inh = qHTS for Inhibitors of KCHN2 3.1: Wildtype qHTS. U2OS, BacMam KCNH2, thallium flux FluxOr; stronger effect = lower value. Voltage-gated inwardly rectifying potassium channel KCNH2 (Homo sapiens), Q12809. activity change, % at 1.84 µM. hit rate 0.37% among 340,000;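 active = maximum activity change below -70%; inconclusive = maximum activity change between -70% and -50%; inactive = maximum activity change above -50%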; note: % is set by controls: 0 for no effect and ±100 for the full control effect
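U2OS cells transduced with wild-type KCNH2 virus are loaded with FluxOr dye for 45 min, and thallium flux is measured in kinetic reads before and after stimulation buffer. Rate constants are normalized to DMSO controls.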
TRPV1 potentiator = HTS Assay for Compounds that Act as Potentiators of the Vanilloid Receptor 1. Transient receptor potential cation channel subfamily V member 1 (Homo sapiens), Q8NER1. TRPV1-expressing cells, Fluo-8 calcium influx, capsaicin EC20 potentiation. potentiation, % at 8.33 µM. hit rate 0.02% among 320,000. AID 540277, 2011; in the data active = potentiation above about 80%; inconclusive = between about 30% and that limit; note: 0% is about no effect
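Cells expressing TRPV1 were dye-loaded with Fluo-8 and read kinetically: 10 s baseline, 3 min after compound (agonist portion), then 2 min after EC20 capsaicin (allosteric enhancer portion). Calcium-bound dye fluorescence at 480/520 nm.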
* hit, by the source's call. Compounds with a hit are over-represented: about 1.3% of the library has one in this group of screens.

O=C1NNC(c2ccccc2)=N/C1=C\c1ccccc1Cl was read as KCNH2 3.1 inh 22.6, TRPML1 blocker -6.3, TRPML1 ag 0.5, TRPV1 ag 94.0*, KCNH2 WT inh -9.8 and TRPV1 potentiator -13.9.
For O=C(CSc1nnc(-c2cccnc2)n1CCN1CCCCC1)Nc1cccc(Cl)c1 the results were KCNH2 3.1 inh -87.2*, TRPML1 blocker -6.3, TRPML1 ag -0.1, TRPV1 ag -0.8, KCNH2 WT inh 7.6 and TRPV1 potentiator 1.1.
`CC[C@]12CCCN3CCc4c(n(c5ccccc45)[C@@](O)(C(=O)OC)C1)[C@@H]32` gave KCNH2 3.1 inh -103.1*, TRPML1 blocker -3.2, TRPML1 ag -0.6, TRPV1 ag 0.7, KCNH2 WT inh -15.0 and TRPV1 potentiator -6.3.
COc1ccc2c(c1)C(=O)N1[C@H]3c4cc(Cl)ccc4OC[C@@H]3[C@H](c3ccccc3)[C@]1(C)C(=O)N2 was read as KCNH2 3.1 inh -85.0*, TRPML1 blocker -16.9, TRPML1 ag 1.7 and KCNH2 WT inh -31.9.
Cc1nc2ccc(S(=O)(=O)NC(CC(C)C)C(=O)NCc3ccc(Cl)cc3)cc2s1 (configuration not stated) was read as TRPML1 blocker 22.0 and TRPML1 ag 1.2.
For CCOc1ccc(S(=O)(=O)N(C)c2ccc(OCC(=O)N3CCOCC3)cc2)cc1 the results were KCNH2 3.1 inh 2.7, TRPML1 blocker -7.7, TRPML1 ag 0.4, TRPV1 ag inconclusive, KCNH2 WT inh 0.1 and TRPV1 potentiator -12.9.
For Cc1ccc(C(=O)N(Cc2ccc(N(C)C)cc2)CC2CCCO2)cc1 (configuration not stated) the results were TRPML1 blocker -3.5 and TRPML1 ag -0.3.
COc1ccc(NC(=O)Nc2cc(C(=O)NCc3ccc(C)cc3)ccc2N2CCCC2)cc1 was read as TRPML1 blocker 14.7 and TRPML1 ag 0.4.
CCN(CC)c1ccc(/C=C(/C#N)c2nc3ccc(C)cc3[nH]2)c(OC(C)C)c1 was read as KCNH2 3.1 inh inconclusive, TRPML1 blocker -15.9, TRPML1 ag -0.5, TRPV1 ag 85.4*, KCNH2 WT inh -70.3* and TRPV1 potentiator -6.9.
For Nc1nonc1-n1nnc(C(=O)N/N=C/c2cccc(F)c2)c1CN1CCCCCC1 the results were KCNH2 3.1 inh 0.2, TRPML1 blocker 1.8, TRPML1 ag -0.1 and KCNH2 WT inh 9.1.
`COc1ccccc1/C=C/c1cncc(/C=C/c2ccccc2OC)c1` gave TRPML1 ag 0.4.
Cc1ccc(Cl)cc1NC(=O)c1ccc(NC(=O)N2CCSc3ncccc32)cc1 was read as TRPML1 blocker 36.6 and TRPML1 ag 0.9.
Screening Cc1ccc(OC(=O)C2c3ccccc3Oc3ccccc32)cc1C returned KCNH2 3.1 inh -19.6, TRPML1 blocker 3.3, TRPML1 ag 2.7, TRPV1 ag 12.7, KCNH2 WT inh -131.2* and TRPV1 potentiator 7.9.
CC(=O)C1C(c2ccc(F)cc2)NC(=O)NC1(O)C(F)(F)F (configuration not stated) was read as KCNH2 3.1 inh 7.5, TRPML1 blocker 3.1, TRPML1 ag 0.1, TRPV1 ag -5.4, KCNH2 WT inh -0.1 and TRPV1 potentiator 2.6.
Cc1nc(-c2cccc(S(=O)(=O)N3CCCC(C)C3)c2)cs1 (configuration not stated) was read as KCNH2 3.1 inh -1.4, TRPML1 blocker -3.2, TRPML1 ag -1.2, TRPV1 ag 29.2, KCNH2 WT inh 4.2 and TRPV1 potentiator -10.8.
For NS(=O)(=O)c1ccc(CCNCc2cc(Br)ccc2OCc2ccccc2)cc1 the results were KCNH2 3.1 inh -70.2*, TRPML1 blocker -10.7, TRPML1 ag 0.0, TRPV1 ag 21.4, KCNH2 WT inh -28.2 and TRPV1 potentiator -12.1.
`Clc1ccc(CN(CC2CCCO2)C(c2cccs2)c2nnnn2C2CCCC2)cc1` (configuration not stated) gave KCNH2 3.1 inh -17.3, TRPML1 blocker -3.2, TRPML1 ag 53.8*, TRPV1 ag -1.9, KCNH2 WT inh -10.4 and TRPV1 potentiator -10.2.
Cc1ccc(NC(=O)CN2C=NS(=O)(=O)c3ccccc32)cc1 was read as TRPML1 blocker -11.4 and TRPML1 ag -0.7.
O=C(NCCCN1CCN(c2ccc(F)cc2)CC1)Nc1ccccc1Cl was read as TRPML1 blocker -9.7 and TRPML1 ag 0.0.
`O=C(COC(=O)C1CC2CCCC(C1)C2=O)Nc1nc(-c2ccc(F)c(F)c2)cs1` (configuration not stated) gave KCNH2 3.1 inh -93.8*, TRPML1 blocker 5.0, TRPML1 ag 1.1, TRPV1 ag -2.4, KCNH2 WT inh 0.5 and TRPV1 potentiator 3.3.
For COc1cccc(/C=N/n2c(SC)nnc2-c2ccccc2)c1O the results were KCNH2 3.1 inh 0.7, TRPML1 blocker 48.3, TRPML1 ag 1.4, TRPV1 ag 88.6*, KCNH2 WT inh 2.7 and TRPV1 potentiator -17.5.
CC(C)Cn1c(SCC(=O)c2c(N)n(C)c(=O)n(C)c2=O)nc2ccccc21 was read as KCNH2 3.1 inh -31.9, TRPML1 blocker 2.1, TRPML1 ag 0.1, TRPV1 ag 6.1, KCNH2 WT inh -116.1* and TRPV1 potentiator -3.6.
CN(C)c1cc(N2CCOCC2)nc(C#N)n1 was read as TRPML1 ag -0.4.
`COc1ccc(OC)c(C(Cc2ccnc3ccccc23)Cc2ccnc3ccccc23)c1` gave TRPML1 ag 0.0.
Screening Cc1noc(C)c1C(c1ccccc1)S(=O)(=O)c1ccccc1 (configuration not stated) returned KCNH2 3.1 inh -18.0, TRPML1 blocker 8.5, TRPML1 ag 2.2, TRPV1 ag 1.5, KCNH2 WT inh -140.2* and TRPV1 potentiator -0.4.
O=C(NCc1nnc2c(C(F)(F)F)cc(Cl)cn12)c1cccnc1 was read as KCNH2 3.1 inh -0.4, TRPML1 blocker -9.7, TRPML1 ag 2.7, TRPV1 ag 4.0, KCNH2 WT inh 32.6 and TRPV1 potentiator -7.0.

High-throughput results (PubChem)
